Calls of active or inactive are those of the source. Rule for the calls: active = hit-call score of the fitted dose curve at least 0.9, where 1 is the maximum; inactive = score below 0.9.

The AC50 is the concentration at which the activity in the assay is half-maximal.

Read-out in experiment [1]: Vascular endothelial growth factor receptor 2 (Homo sapiens) (UniProt P35968)
In words: BSK_4H_VEGFRII: BioMAP Diversity Plus: 4H Assay for Vascular endothelial growth factor receptor 2 (VEGFR2) Biomarker Activity (AID 2283031). As to conditions: primary human endothelial cells (HUVEC); actives raise or lower the signal. In short, it runs like this:
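Primary human umbilical vein endothelial cells in the BioMAP 4H system were dosed with test chemical, and 24 h later VEGFRII was measured by ELISA. Activity was fitted bidirectionally against DMSO as negative control and baseline.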

Read-out in experiment [2]: Human Leukocyte Antigen - DR isotype (HLADR), HLA-DRA (gene 3122)
In words: BSK_BE3C_HLADR: BioMAP Diversity Plus: BE3C Assay for Human Leukocyte Antigen - DR isotype (HLADR) Biomarker Activity (AID 2283032). The conditions noted are these: primary human bronchial epithelial cells; actives raise or lower the signal. The essentials: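 Signal came from an ELISA for HLA-DR in human bronchial epithelial primary cells harvested 24 h after treatment; gain- and loss-of-signal fitting used DMSO controls as reference.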

Read-out in experiment [3]: Vascular cell adhesion molecule 1 (VCAM1), VCAM1 (gene 7412)
In words: BSK_4H_VCAM1: BioMAP Diversity Plus: 4H Assay for Vascular cell adhesion molecule 1 (VCAM1) Biomarker Activity (AID 2283033).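 For outcome: cell-surface VCAM-1 protein measured by ELISA.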 As to conditions: primary human endothelial cells (HUVEC); actives raise or lower the signal. The essentials:
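Endpoint derived from bidirectional fitting against DMSO controls of VCAM-1 ELISA signal in umbilical vein endothelial cells sampled at 24 h following treatment.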

Read-out in experiment [4]: Monokine induced gamma interferon (MIG), CXCL9 (gene 4283)
In words: BSK_BE3C_MIG: BioMAP Diversity Plus: BE3C Assay for Monokine induced gamma interferon (MIG) Biomarker Activity (AID 2283035).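 Note: MIG protein measured by ELISA in BE3C cultures after 24 h of dosing.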 As to conditions: primary human bronchial epithelial cells; actives raise or lower the signal. In short, it runs like this:
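MIG level was determined by ELISA after 24 h chemical treatment of primary human bronchial epithelial cells. Values were fitted bidirectionally with DMSO as the negative control and activity baseline.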

Read-out in experiment [5]: Transforming growth factor beta 1 (TGFb1), TGFB1 (gene 7040)
In words: BSK_BE3C_TGFb1: BioMAP Diversity Plus: BE3C Assay for Transforming growth factor beta 1 (TGFb1) Biomarker Activity (AID 2283036;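 note: TGF-b1 protein level measured by ELISA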). As to conditions: primary human bronchial epithelial cells; actives raise or lower the signal. The essentials:
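In this human primary bronchial epithelial system, an ELISA quantified TGF-b1 one day after dosing. Endpoint changes in either direction were fitted relative to DMSO.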

Read-out in experiment [6]: Plasminogen activator inhibitor-1 (PAI1), SERPINE1 (gene 5054)
In words: BSK_BE3C_PAI1: BioMAP Diversity Plus: BE3C Assay for Plasminogen activator inhibitor-1 (PAI1) Biomarker Activity (AID 2283037). The conditions noted are these: primary human bronchial epithelial cells; actives raise or lower the signal. In short, it runs like this:
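PAI-1 biomarker levels in treated human bronchial epithelial cells are determined by ELISA at 24 h. Both increases and decreases relative to DMSO are fitted.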

Read-out in experiment [7]: urokinase plasminogen activator (uPA), PLAU (gene 5328)
In words: BSK_BE3C_uPA: BioMAP Diversity Plus: BE3C Assay for urokinase plasminogen activator (uPA) Biomarker Activity (AID 2283038).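 For outcome: uPA protein level quantified by ELISA in cell cultures; uPA read one day after compound addition.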 The conditions noted are these: primary human bronchial epithelial cells; actives raise or lower the signal. In short, it runs like this: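 Human primary bronchial epithelial cells were exposed to chemical for 24 h, then uPA levels were measured by ELISA. Responses were fitted bidirectionally against DMSO as negative control and baseline. Parallel SRB staining of total protein gauged overt cytotoxicity.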

Read-out in experiment [8]: Urokinase-type plasminogen activator receptor (uPAR), PLAUR (gene 5329)
In words: BSK_BE3C_uPAR: BioMAP Diversity Plus: BE3C Assay for Urokinase-type plasminogen activator receptor (uPAR) Biomarker Activity (AID 2283039).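 Note: cells exposed to compound for one day before measurement.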 The conditions noted are these: primary human bronchial epithelial cells; actives raise or lower the signal. In short, it runs like this:
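A uPAR ELISA serves as the readout, taken 24 h after treating primary human bronchial epithelial cells. Responses in either direction are fitted against DMSO, which defines baseline activity.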

Read-out in experiment [9]: Interleukin-6 (IL6), IL6 (gene 3569)
In words: BSK_CASM3C_IL6: BioMAP Diversity Plus: CASM3C Assay for Interleukin-6 (IL6) Biomarker Activity for (AID 2283040). As to conditions: primary human coronary artery smooth muscle cells; actives raise or lower the signal.

Read-out in experiment [10]: Tissue plasminogen activator (tPA), PLAT (gene 5327)
In words: BSK_BE3C_tPA: BioMAP Diversity Plus: BE3C Assay for Tissue plasminogen activator (tPA) Biomarker Activity (AID 2283041).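 Note: tPA level quantified by ELISA one day after compound addition.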 The conditions noted are these: primary human bronchial epithelial cells; actives raise or lower the signal. In short, it runs like this: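 Bidirectional curve fitting relative to DMSO defined activity, with tPA detected by ELISA in chemically treated human bronchial epithelial primary cells at 24 hours.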

Read-out in experiment [11]: Interleukin-8 (IL8), CXCL8 (gene 3576)
In words: BSK_CASM3C_IL8: BioMAP Diversity Plus: CASM3C Assay for Interleukin-8 (IL8) Biomarker Activity (AID 2283042).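 Note: IL-8 protein level quantified by ELISA.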 The conditions noted are these: primary human coronary artery smooth muscle cells; actives raise or lower the signal.

Read-out in experiment [12]: Human Leukocyte Antigen - DR isotype (HLADR), HLA-DRA (gene 3122)
In words: BSK_CASM3C_HLADR: BioMAP Diversity Plus: CASM3C Assay for Human Leukocyte Antigen - DR isotype (HLADR) Biomarker Activity (AID 2283043).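 Note: cell-surface HLA-DR protein level quantified by ELISA.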 As to conditions: primary human coronary artery smooth muscle cells; actives raise or lower the signal.

Read-out in experiment [13]: Macrophage colony-stimulating factor (MCSF), CSF1 (gene 1435)
In words: BSK_CASM3C_MCSF: BioMAP Diversity Plus: CASM3C Assay for Macrophage colony-stimulating factor (MCSF) Biomarker Activity (AID 2283044).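 Note: M-CSF protein amount quantified by ELISA after 24 h exposure.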 As to conditions: primary human coronary artery smooth muscle cells; actives raise or lower the signal.

Read-out in experiment [14]: Low-density lipoprotein receptor (LDLR), LDLR (gene 3949)
In words: BSK_CASM3C_LDLR: BioMAP Diversity Plus: CASM3C Assay for Low-density lipoprotein receptor (LDLR) Biomarker Activity (AID 2283045).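 Note: LDLR protein level on the cell surface quantified by ELISA.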 As to conditions: primary human coronary artery smooth muscle cells; actives raise or lower the signal.

Read-out in experiment [15]: Monocyte Chemoattractant Protein-1 (MCP1), CCL2 (gene 6347)
In words: BSK_CASM3C_MCP1: BioMAP Diversity Plus: CASM3C Assay for Monocyte Chemoattractant Protein-1 (MCP1) Biomarker Activity (AID 2283046).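 Note: MCP-1 level quantified by ELISA 24 h after dosing.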 The conditions noted are these: primary human coronary artery smooth muscle cells; actives raise or lower the signal.

The nature of experiment [16]: BSK_CASM3C_Proliferation: Cell Proliferation Assessment in the BioMAP Diversity Plus: CASM3C Assay (AID 2283047).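 Note: sulforhodamine B total protein stain as relative cell number at 560 nm; sub-confluent cells exposed 48 h before staining; fitted both ways against DMSO so gain or loss of cell number.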 The conditions noted are these: primary human coronary artery smooth muscle cells.
Read-out in experiment [17]: Monokine induced gamma interferon (MIG), CXCL9 (gene 4283)
In words: BSK_CASM3C_MIG: BioMAP Diversity Plus: CASM3C Assay for Monokine induced gamma interferon (MIG) Biomarker Activity (AID 2283048). The conditions noted are these: primary human coronary artery smooth muscle cells; actives raise or lower the signal.

Read-out in experiment [18]: serum amyloid A (SAA), SAA1 (gene 6288)
In words: BSK_CASM3C_SAA: BioMAP Diversity Plus: CASM3C Assay for serum amyloid A (SAA) Biomarker Activity (AID 2283049).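 Note: SAA protein level quantified by ELISA.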 As to conditions: primary human coronary artery smooth muscle cells; actives raise or lower the signal.

Experiment [19] can be described thus: BSK_CASM3C_SRB: Viability Assessment in the BioMAP Diversity Plus: CASM3C Assay (AID 2283050). The conditions noted are these: primary human coronary artery smooth muscle cells.
Read-out in experiment [20]: Interferon-gamma inducible Protein 10 (IP10), CXCL10 (gene 3627)
In words: BSK_BE3C_IP10: BioMAP Diversity Plus: BE3C Assay for Interferon-gamma inducible Protein 10 (IP10) Biomarker Activity (AID 2283034). The conditions noted are these: primary human bronchial epithelial cells; actives raise or lower the signal. The essentials:
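Using primary human bronchial epithelial cultures, the assay captures IP-10 by ELISA one day (24 h) after exposure. Parallel SRB staining of total protein flags overt cytotoxicity. Fits run bidirectionally relative to DMSO.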

For the compound `C[C@]12C=CC(=O)C=C1CC[C@@H]1[C@@H]2C(=O)C[C@@]2(C)[C@H]1CC[C@]2(O)C(=O)CO`, the outcome in experiment [1], in experiment [2], in experiment [3], in experiment [4], in [5] and in [6] was inactive. Also, the result in [7], in experiment [8], in experiment [10], in experiment [12], in [14] and in experiment [16] was inactive. Also, in [17], the result was inactive. The AC50 in [9] was 0.704 µM (active); in experiment [11], 0.184 µM (active); in experiment [13] it was 0.243 µM (active); in experiment [15], 0.242 µM (active); in experiment [18] it was 699 nM (active).

With `FC(F)(F)C(F)(F)C(F)(F)C(F)(F)C(F)(F)C(F)(F)CCI`, the outcome in [1], in experiment [2], in experiment [3], in experiment [4], in experiment [5] and in experiment [6] was inactive. The outcome in experiment [7], in experiment [8], in [9], in experiment [10], in experiment [11] and in [12] was inactive. The outcome in experiment [13], in experiment [14], in [15], in [16], in experiment [17] and in experiment [18] was inactive. In experiment [19], the result was inactive.

As to `Oc1ccc2c(c1)OC[C@@H](N1CCC(O)(c3ccc(F)cc3)CC1)[C@H]2O`, the outcome in experiment [1], in experiment [2], in [3], in experiment [20], in experiment [4] and in experiment [5] was inactive. For the same compound, the result in experiment [6], in experiment [7], in experiment [8], in [9], in [10] and in experiment [11] was inactive. The result in [12], in experiment [13], in experiment [14], in experiment [15], in [16] and in experiment [17] was inactive. The result in experiment [18] and in experiment [19] was inactive.

Regarding `Oc1ccc2ccccc2c1N=Nc1ccccc1`, the result in [1], in experiment [2], in experiment [20], in experiment [4], in [5] and in experiment [6] was inactive. Moreover, the outcome in experiment [8], in [9], in experiment [10], in experiment [11], in experiment [12] and in experiment [13] was inactive. Further, the outcome in experiment [14], in [15], in experiment [16], in experiment [17], in experiment [18] and in [19] was inactive. In addition, the values for the concentration at half-maximal activity (AC50) in experiment [3] and in experiment [7] were 0.386 µM (active) and 2.47 µM (active), respectively.

Turning to `O=c1[nH]cc(F)c(=O)[nH]1`, the outcome in [1], in experiment [2], in [3], in experiment [4], in experiment [5] and in experiment [6] was inactive. Also, the outcome in experiment [7], in experiment [8], in experiment [9], in experiment [10], in experiment [11] and in experiment [12] was inactive. The result in experiment [13], in experiment [14], in experiment [15], in experiment [17], in experiment [18] and in [19] was inactive. In experiment [16], the AC50 was 13.7 µM (active).

As for `CC(=O)OCCOCCOCCOC(C)=O`, the outcome in [1], in experiment [2], in [3], in [4], in experiment [5] and in experiment [6] was inactive. The outcome in experiment [7], in experiment [8], in experiment [9], in experiment [10], in experiment [11] and in experiment [12] was inactive. The outcome in experiment [13], in experiment [14], in [15], in [16], in [17] and in experiment [18] was inactive. For the same compound, the result in [19] was inactive.

For `O=c1c(O)c(-c2ccc(O)c(O)c2)oc2cc(O)cc(O)c12`, the AC50 in experiment [2] is 20 µM (active); in [3], 26.9 µM (active); in experiment [9] it was 8.19 µM (active); in experiment [11], 11.6 µM (active); in [13] it was 6.34 µM (active); in experiment [14], 4.11 µM (active). Also, the AC50 was 9.09 µM (active) in experiment [15], 9.64 µM (active) in experiment [16], 20 µM (active) in experiment [17] and 14.2 µM (active) in [19]. Also, the outcome in experiment [20], in experiment [4], in experiment [5], in experiment [6], in experiment [7] and in experiment [8] was inactive. Moreover, the outcome in experiment [10] and in experiment [18] was inactive.

These data come from PubChem BioAssay (EPA / NIEHS).
